From the supplement of paper PMC4371806
Over roughly 2,300 compounds, “plate-normalized OD600 growth (mean of duplicates)” has its median near 0.29; the lowest 2% begin near 0.22. Shown is part of a subset that was picked to be rich in the lowest values.

System: Escherichia coli BW25113
Experiment: plate-normalized OD600 growth (mean of duplicates) (OD600 (normalized)); higher = more growth (less inhibition)
Details: 10 µM
Protocol: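 E. coli BW25113 in LB (100 µl, 96-well, no shaking) was exposed to 10 µM of each compound from a ~30,000-member library and grown at 37°C for 24 h or 15°C for 48 h, in duplicate. Growth was read as OD600 and the duplicate ODs were normalized across screening plates to correct plate-to-plate variation. Hits were >3σ below the mean OD600 at 15°C and <2σ below the mean at 37°C.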

SMILES	plate-normalized OD600 growth (temperature: 15°C, 48 h)	plate-normalized OD600 growth (temperature: 37°C, 24 h)
CCN=C(NCC)SC1CC(=O)N(c2ccc(C(=O)O)cc2)C1=O (stereo unspecified)	0.246	0.617
CC1(C)C2CCC1(C)C(N/C(=C(/C(Cl)=C(Cl)Cl)[N+](=O)[O-])n1nnc3ccccc31)C2 (stereo unspecified)	0.253	0.629
CC(C)CSc1ncnc2scc(-c3ccccc3)c12	0.235	0.631
C/C(=N/NC(=O)COc1cccc(Cl)c1)c1ccc(Cl)cc1	0.248	0.631
Cc1cc(C)c(C(=O)CSc2nc3ccccc3[nH]2)c(C)c1	0.213	0.626
N#Cc1cc(I)c(C#N)c(I)c1	0.198	0.616
Cc1cc(NC(=NS(=O)(=O)c2ccc(Br)cc2)c2ccccc2)c(Cl)c(C)c1O	0.214	0.634
Clc1ccc2nc(N3CCOCC3)nc(-c3ccccc3)c2c1	0.251	0.61
Cc1cc(NC(=NS(=O)(=O)c2ccc(Br)cc2)c2ccccc2)cc(C)c1O	0.251	0.652
CCOc1ccc(C(C)(C)C(=O)Nc2ccc(C(=O)/C=C/c3ccco3)cc2)cc1	0.266	0.639
COc1ccc(C(=O)N2CCN(c3c(C)cccc3C)CC2)cc1OC	0.257	0.622
COc1ccc(S(=O)(=O)N(Cc2ccccc2)c2ccccc2C(=O)N/N=C(\C)c2ccccc2O)cc1	0.259	0.618
CCCc1ccc(OCC(=O)NNC(=S)Nc2ccccc2)cc1	0.244	0.618
O=[N+]([O-])c1ccc2c(c1)S(=O)(=O)N=C2Nc1cc(Cl)ccc1Cl	0.251	0.626
O=C(CSc1nc2ccccc2[nH]1)Nc1nc2ccccc2s1	0.244	0.604
Cc1ccc(C2=Nc3ccccc3N=C(C(Cl)Cl)C2)cc1	0.25	0.629
COc1ccc(Cc2nnc(-c3ccc(-c4cccs4)s3)o2)cc1	0.258	0.615
CC(C)c1ncc(C(O)c2cccc3ccccc23)n1C (stereo unspecified)	0.249	0.63
Cc1ccc(N2CC(=O)N(/N=C/c3ccc(F)cc3)C2=S)cc1	0.232	0.63
C=CCn1c2ccccc2c2nnc(SCC(=O)Nc3ncccn3)nc21	0.245	0.599
CCc1nc(N)c(C#N)c(-c2ccccc2)c1C	0.239	0.61
O=C1CC2(CCCC2)C(=O)N1CCNc1nccc(C(F)(F)F)n1	0.261	0.637
C/C(=N/OC(=O)c1ccc(Cl)cc1)c1ccc(F)cc1	0.236	0.601
N#CC(C(=O)Nc1cccc(C(F)(F)F)c1)C(=S)Nc1ccccc1Cl (stereo unspecified)	0.254	0.644

SMILES	plate-normalized OD600 growth (temperature: 15°C, 48 h)	plate-normalized OD600 growth (temperature: 37°C, 24 h)
O=C(NCCSCc1ccco1)c1ccc(Cl)cc1	0.25	0.605
COc1ccc(NC(=O)/C=C/c2cccc(Oc3ccccc3)c2)cc1	0.245	0.633
C/C(=N/O)c1ccc2c(c1)C(C)(C)CCC2(C)C	0.256	0.629
O/N=C\c1sccc1Oc1ccccc1	0.254	0.635
Cc1ccc(NC(=O)CCN2CCN(c3ccccc3)CC2)cc1	0.26	0.612
N#C/C(=C\c1ccc(OC(=O)c2cccc([N+](=O)[O-])c2)cc1)C(=O)c1ccccc1	0.211	0.634
O=C(Nc1ccccc1C(=O)NC1CCCCNC1=O)c1cccs1 (stereo unspecified)	0.253	0.638
Nc1c(C(=O)c2ccc(Br)cc2)sc2nc(-c3ccccc3)cc(-c3ccccc3)c12	0.256	0.621
CCCCOc1cccc(NC(=O)CCSc2nccn2C)c1	0.25	0.643
O=C(Nc1nc(-c2ccccc2)cs1)C1CC(O)CN1C(=O)Oc1ccccc1 (stereo unspecified)	0.263	0.648
CC12CCC(C1)C(C)(C)C2NC(=O)c1cccs1 (stereo unspecified)	0.26	0.639
O=C(CSc1nc2ccccc2s1)Nc1cccn2cc(-c3ccccc3)nc12	0.263	0.614
CSc1nc2sc(C)c(C)c2c(=O)n1-c1ccccc1	0.219	0.653
Cc1nc(-c2ccccn2)nc(NCCNc2cccc(C(F)(F)F)n2)c1Cl	0.257	0.626
CCOC(=O)/C(C(C)=O)=C1/SCC(C)S1 (stereo unspecified)	0.235	0.609
CCOC(=O)c1cnn(-c2ccc(NS(=O)(=O)c3ccc(Cl)cc3)cc2)c1C(F)(F)F	0.233	0.609
CC1(C)OC(=O)N(CCCCCCN2C(=O)OC(C)(C)C2(C)O)C1(C)O (stereo unspecified)	0.197	0.652
COc1ccc(/C=N/NC(=O)COc2ccc(Cl)cc2)cc1I	0.257	0.62
Cc1ccc2c(c1)N(CCO)C(C)(C)CC2C (stereo unspecified)	0.211	0.651
OCCCc1cccc(C(F)(F)F)c1	0.242	0.586
COc1ccc(/C(C)=N\NC2=NCCCN2)cc1	0.214	0.597
CC1=C(C#N)C(c2c(C)[nH]n(-c3ccccc3)c2=O)(C(F)(F)F)C(=O)N1 (stereo unspecified)	0.26	0.62
Cc1ccc2nc(Cl)c(C=Nc3ccccn3)cc2c1	0.226	0.611
CCOC(=O)C(=CNNS(=O)(=O)c1cc(C(F)(F)F)cc(C(F)(F)F)c1)C(=O)OCC	0.246	0.602
